This is an account of results in ChEMBL document CHEMBL1961873, “Compounds: GSK PKIS; Assays: Nanosyn kinase panel” (2012).

One may read the inhibition as the drop in the measured response relative to a control, in per cent.

Structures are written as SMILES.

The first assay deals with PAS domain-containing serine/threonine-protein kinase (Homo sapiens) (UniProt Q96RG2). As to conditions: at 0.1 µM.
PAS domain-containing serine/threonine-protein kinase (Homo sapiens), sequence (Q96RG2 whole entry, the tested form may be a part): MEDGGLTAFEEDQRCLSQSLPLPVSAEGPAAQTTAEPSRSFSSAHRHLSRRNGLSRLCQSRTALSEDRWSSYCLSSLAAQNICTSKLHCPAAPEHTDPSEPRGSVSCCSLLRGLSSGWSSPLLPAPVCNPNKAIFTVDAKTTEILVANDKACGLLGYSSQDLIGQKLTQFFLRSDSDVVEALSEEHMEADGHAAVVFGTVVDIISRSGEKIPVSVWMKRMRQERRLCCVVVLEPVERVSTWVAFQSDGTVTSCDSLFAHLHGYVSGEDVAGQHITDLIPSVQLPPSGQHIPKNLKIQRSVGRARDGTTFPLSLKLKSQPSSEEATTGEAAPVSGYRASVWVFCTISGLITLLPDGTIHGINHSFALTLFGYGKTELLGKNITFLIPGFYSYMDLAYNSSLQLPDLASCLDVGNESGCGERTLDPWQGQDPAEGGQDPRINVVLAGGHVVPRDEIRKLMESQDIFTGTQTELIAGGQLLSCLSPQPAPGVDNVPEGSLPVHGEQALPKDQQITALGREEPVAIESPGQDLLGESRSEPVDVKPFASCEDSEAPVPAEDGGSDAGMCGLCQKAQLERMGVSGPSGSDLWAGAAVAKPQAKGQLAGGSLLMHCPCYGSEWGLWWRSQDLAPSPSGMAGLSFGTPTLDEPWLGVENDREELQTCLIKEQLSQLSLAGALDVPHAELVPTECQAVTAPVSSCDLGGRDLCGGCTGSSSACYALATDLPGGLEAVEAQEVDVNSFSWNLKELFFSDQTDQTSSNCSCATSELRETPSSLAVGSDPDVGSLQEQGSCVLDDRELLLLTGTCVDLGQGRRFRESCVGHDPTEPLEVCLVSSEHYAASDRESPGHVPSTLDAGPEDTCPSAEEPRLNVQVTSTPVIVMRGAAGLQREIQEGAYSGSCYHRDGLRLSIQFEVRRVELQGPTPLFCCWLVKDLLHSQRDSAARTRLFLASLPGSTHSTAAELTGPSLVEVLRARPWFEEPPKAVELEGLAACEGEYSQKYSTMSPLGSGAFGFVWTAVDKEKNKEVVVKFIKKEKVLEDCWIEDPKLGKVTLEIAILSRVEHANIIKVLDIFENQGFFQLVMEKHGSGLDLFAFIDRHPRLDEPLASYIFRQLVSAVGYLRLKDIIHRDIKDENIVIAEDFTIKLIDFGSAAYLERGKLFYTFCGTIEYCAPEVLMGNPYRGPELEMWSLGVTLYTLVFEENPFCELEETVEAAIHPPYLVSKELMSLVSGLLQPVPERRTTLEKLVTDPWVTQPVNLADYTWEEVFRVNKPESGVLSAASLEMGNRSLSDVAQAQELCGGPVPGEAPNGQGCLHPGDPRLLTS
As to `CCS(=O)(=O)c1ccc(OC)c(Nc2ncc(-c3cccc(-c4ccccc4F)c3)o2)c1`, the inhibition is -0.22%.
For the compound `C/C(Nc1ccc(S(N)(=O)=O)cc1)=C1/C(=O)Nc2ccccc21`, the inhibition was -1.08%.
Turning to `CN(C)CCOc1ccc(-c2cc(-c3ccc4c(c3)CCC4=NO)c(-c3ccncc3)o2)cc1`, the inhibition is 1.53%.
As for `CCc1cccc(CC)c1/C=C/c1cncc(C(=O)NC)c1`, the inhibition was 0.55%.
Regarding `COc1ccc2cc(-c3c(-c4ccncc4)nc(-c4ccc(S(C)(=O)=O)cc4C)n3C)ccc2c1`, the inhibition is -0.05%.
Same read-out and setting: to `CCS(=O)(=O)c1ccc(OC)c(Nc2ncc(-c3ccccc3Cl)o2)c1` belongs 1.42%; to `COc1cc2ncn(-c3cc(OCCc4ccccc4)c(C(N)=O)s3)c2cc1OC`, 0.16%.
On to `CN1CCN(CCCNc2nc3ccc(Oc4ccc(NC(=O)Nc5cc(C(F)(F)F)ccc5F)cc4)cc3[nH]2)CC1`, for which the inhibition is 1.07%.
On the same count and under the same terms, then `Cc1ccc(NC(=O)c2ccoc2)cc1-c1ccc(C(=O)NCC2CC2)cc1`, with 1.03%.
As for `COc1ccc2cc(-c3c(-c4ccncc4)nc(-c4ccc([S+](C)[O-])cc4C)n3C)ccc2c1` (stereo not drawn), the inhibition was -0.31%.
Still for that read-out and setting: to `O=C(NCC1CC1)c1ccc(-c2cccc(C(=O)NC3CC3)c2)cc1` belongs 0.62%; to `O=C(Nc1n[nH]c2cc(-c3cc(F)ccc3F)ccc12)C1CC1`, -1.13%.
The same measure, in the same setting: to `COc1cc(N2CCN(C(C)C)CC2)ccc1Nc1nc(Nc2ccc(F)cc2C(=O)NC[C@@H](O)CO)c2cc[nH]c2n1` belongs -0.25%.
In the case of `NC(=O)c1cc(-c2ccncc2)cc(-c2ccccc2)c1N`, the inhibition came to 0.12%.
With `Fc1ccc(-c2ncn(C3CCNCC3)c2-c2ccnc(Oc3ccc4c(c3)OCO4)n2)cc1`, the inhibition was found to be 0.16%.
Turning to `FC(F)(F)c1cccc(Nc2nccc(-c3cnn4nc(-c5ccccc5)ccc34)n2)c1`, the inhibition stood at 0.34%.
For `COc1cc2ncn(-c3cc(OCc4ccccc4C(F)(F)F)c(C(C)=O)s3)c2cc1OC`, the inhibition was determined as 0.79%.
`Fc1ccc(-c2ncn(CCCN3CCOCC3)c2-c2ccncc2)cc1`: the inhibition is 0.57%.
Same read-out and setting: to `NS(=O)(=O)c1ccc(Nc2cc(-c3ccc(O)c(F)c3)n[nH]2)cc1` belongs -0.77%; to `CN(C)CCCNc1nccc(-c2c(-c3ccc(F)cc3)nn3cc(C(F)(F)F)ccc23)n1`, 0.83%; to `Fc1ccc(-c2c(-c3ccncc3)nc3n2CCS3)cc1`, -0.68%.
Same read-out and setting: to `O=C(Nc1n[nH]c2nc(-c3ccco3)ccc12)C1CC1` belongs 0.36%.
Still for that read-out and setting: then `C[C@@H](Oc1cc(-n2cnc3ccc(OCC4CCN(C)CC4)cc32)sc1C(N)=O)c1ccccc1Cl`, with -0.74%; and `c1ccc(-c2n[nH]cc2-c2ccnc(-c3ccc(OCCN4CCOCC4)cc3)c2)nc1`, with 4.29%; and `O=C1Nc2ccccc2/C1=C/Nc1ccc(-n2cncn2)cc1`, with 0.03%.
`c1ccc(Oc2ccc(Nc3ncc(-c4ccccc4)o3)cc2)cc1`: the inhibition was -0.25%.
In the case of `CCN(CC)Cc1ccc(Nc2nccc(-c3cnn4ncccc34)n2)cc1`, the inhibition was -0.55%.
As to `Cc1ccc(C(=O)NC(C)C)cc1-c1ccc(C(=O)NCC2CC2)cc1`, the inhibition stood at 0.53%.
Still for that read-out and setting: to `COc1cc2ncn(-c3cc(OCc4cccs4)c(C(N)=O)s3)c2cc1OC` belongs 2.13%.
As to `O=C(Nc1ccc(Oc2ccc3[nH]c(NC(=O)c4ccccc4)nc3c2)cc1)Nc1cc(C(F)(F)F)ccc1F`, the inhibition came out at 0.68%.
Still for that read-out and setting: to `COc1ccc(-c2ccc3c(NC(=O)C4CC4)n[nH]c3n2)cc1` belongs 0.2%.
Same read-out and setting: to `COc1cc(Nc2ncc3c(C)nc(-c4cccc(C(F)(F)F)c4)n3n2)cc(OC)c1OC` belongs -0.04%; to `Fc1ccc(-c2ncn(C3CCNCC3)c2-c2ccnc(Oc3ccc(F)c(F)c3)n2)cc1`, -0.38%; to `NS(=O)(=O)c1ccc(N/N=C2\C(=O)Nc3ccc(C(=O)NCCCn4ccnc4)cc32)cc1`, 0.17%.

The target is the same in the next assay. The note with it: at 1 µM.
In the case of `CCS(=O)(=O)c1ccc(OC)c(Nc2ncc(-c3cccc(-c4ccccc4F)c3)o2)c1`, the inhibition was -0.96%.
On the same count and under the same terms, to `C/C(Nc1ccc(S(N)(=O)=O)cc1)=C1/C(=O)Nc2ccccc21` belongs -1.37%.
With `CN(C)CCOc1ccc(-c2cc(-c3ccc4c(c3)CCC4=NO)c(-c3ccncc3)o2)cc1`, the inhibition turned out to be 1.21%.
In the case of `CCc1cccc(CC)c1/C=C/c1cncc(C(=O)NC)c1`, the inhibition was -0.71%.
Same read-out and setting: to `COc1ccc2cc(-c3c(-c4ccncc4)nc(-c4ccc(S(C)(=O)=O)cc4C)n3C)ccc2c1` belongs 2.36%; to `CCS(=O)(=O)c1ccc(OC)c(Nc2ncc(-c3ccccc3Cl)o2)c1`, 0.93%; to `COc1cc2ncn(-c3cc(OCCc4ccccc4)c(C(N)=O)s3)c2cc1OC`, -0.56%.
As for `CN1CCN(CCCNc2nc3ccc(Oc4ccc(NC(=O)Nc5cc(C(F)(F)F)ccc5F)cc4)cc3[nH]2)CC1`, the inhibition is -1.18%.
For the compound `Cc1ccc(NC(=O)c2ccoc2)cc1-c1ccc(C(=O)NCC2CC2)cc1`, the inhibition was 0.47%.
On the same count and under the same terms, to `COc1ccc2cc(-c3c(-c4ccncc4)nc(-c4ccc([S+](C)[O-])cc4C)n3C)ccc2c1` (stereo not drawn) belongs -0.06%.
On the same count and under the same terms, to `O=C(NCC1CC1)c1ccc(-c2cccc(C(=O)NC3CC3)c2)cc1` belongs -1.02%; to `O=C(Nc1n[nH]c2cc(-c3cc(F)ccc3F)ccc12)C1CC1`, -2.73%.
In the case of `COc1cc(N2CCN(C(C)C)CC2)ccc1Nc1nc(Nc2ccc(F)cc2C(=O)NC[C@@H](O)CO)c2cc[nH]c2n1`, the inhibition amounted to 0.96%.
In the case of `NC(=O)c1cc(-c2ccncc2)cc(-c2ccccc2)c1N`, the inhibition was -1.32%.
Same read-out and setting: to `Fc1ccc(-c2ncn(C3CCNCC3)c2-c2ccnc(Oc3ccc4c(c3)OCO4)n2)cc1` belongs 1.32%.
In the case of `FC(F)(F)c1cccc(Nc2nccc(-c3cnn4nc(-c5ccccc5)ccc34)n2)c1`, the inhibition was determined as 0.28%.
Same read-out and setting: then `COc1cc2ncn(-c3cc(OCc4ccccc4C(F)(F)F)c(C(C)=O)s3)c2cc1OC`, with 1%.
On the same count and under the same terms, to `Fc1ccc(-c2ncn(CCCN3CCOCC3)c2-c2ccncc2)cc1` belongs 0.36%; to `NS(=O)(=O)c1ccc(Nc2cc(-c3ccc(O)c(F)c3)n[nH]2)cc1`, -1.58%; to `CN(C)CCCNc1nccc(-c2c(-c3ccc(F)cc3)nn3cc(C(F)(F)F)ccc23)n1`, -0.37%.
On the same count and under the same terms, then `Fc1ccc(-c2c(-c3ccncc3)nc3n2CCS3)cc1`, with -0.44%; and `O=C(Nc1n[nH]c2nc(-c3ccco3)ccc12)C1CC1`, with -0.43%; and `C[C@@H](Oc1cc(-n2cnc3ccc(OCC4CCN(C)CC4)cc32)sc1C(N)=O)c1ccccc1Cl`, with 3.45%.
For the compound `c1ccc(-c2n[nH]cc2-c2ccnc(-c3ccc(OCCN4CCOCC4)cc3)c2)nc1`, the inhibition turned out to be 2.12%.
As to `O=C1Nc2ccccc2/C1=C/Nc1ccc(-n2cncn2)cc1`, the inhibition was determined as 1.73%.
Regarding `c1ccc(Oc2ccc(Nc3ncc(-c4ccccc4)o3)cc2)cc1`, the inhibition was 0.08%.
For `CCN(CC)Cc1ccc(Nc2nccc(-c3cnn4ncccc34)n2)cc1`, the inhibition was -0.46%.
For `Cc1ccc(C(=O)NC(C)C)cc1-c1ccc(C(=O)NCC2CC2)cc1`, the inhibition was 0.4%.
Same read-out and setting: then `COc1cc2ncn(-c3cc(OCc4cccs4)c(C(N)=O)s3)c2cc1OC`, with 6.7%.
Still for that read-out and setting: then `O=C(Nc1ccc(Oc2ccc3[nH]c(NC(=O)c4ccccc4)nc3c2)cc1)Nc1cc(C(F)(F)F)ccc1F`, with 0.73%; and `COc1ccc(-c2ccc3c(NC(=O)C4CC4)n[nH]c3n2)cc1`, with 2.17%.
`COc1cc(Nc2ncc3c(C)nc(-c4cccc(C(F)(F)F)c4)n3n2)cc(OC)c1OC`: the inhibition was 0.78%.
With `Fc1ccc(-c2ncn(C3CCNCC3)c2-c2ccnc(Oc3ccc(F)c(F)c3)n2)cc1`, the inhibition was -0.29%.
Regarding `NS(=O)(=O)c1ccc(N/N=C2\C(=O)Nc3ccc(C(=O)NCCCn4ccnc4)cc32)cc1`, the inhibition was 2.55%.
